Source: PubChem BioAssay
Luciferase inh: Firefly luciferase inhibition profiling of diverse chemical library using quantitative high-throughput screening | AID 1347043, 2019 | Potency, µM (titrated, usually from 115 µM), most hits filed as inhibitors | 76,000 tested, 2.5% active | purified P. pyralis luciferase, luminescence, biochemical; further: nearly all actives have a fitted effect of over 65% in size
Target sequence (P08659 whole entry, looked up): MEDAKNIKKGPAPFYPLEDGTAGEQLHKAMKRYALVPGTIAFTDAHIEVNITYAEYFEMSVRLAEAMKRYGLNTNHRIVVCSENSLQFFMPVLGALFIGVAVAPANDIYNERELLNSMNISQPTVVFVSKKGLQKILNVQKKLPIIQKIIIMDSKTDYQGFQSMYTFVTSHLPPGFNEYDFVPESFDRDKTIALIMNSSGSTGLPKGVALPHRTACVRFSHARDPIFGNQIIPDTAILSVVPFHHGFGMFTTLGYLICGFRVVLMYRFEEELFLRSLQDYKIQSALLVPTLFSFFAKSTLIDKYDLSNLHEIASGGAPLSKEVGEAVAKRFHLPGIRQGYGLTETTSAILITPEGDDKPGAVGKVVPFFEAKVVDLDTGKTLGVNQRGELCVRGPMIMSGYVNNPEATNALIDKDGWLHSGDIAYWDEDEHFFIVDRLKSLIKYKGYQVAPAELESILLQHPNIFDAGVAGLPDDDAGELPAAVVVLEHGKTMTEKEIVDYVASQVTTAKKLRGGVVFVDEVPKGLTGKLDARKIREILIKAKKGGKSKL
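Luminescence read by CCD imaging after purified firefly luciferase (10nM final) was added to substrate buffer holding 10uM D-luciferin and 10uM ATP, pH 7.5, pre-dosed with compound.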
HEK cytotox: Cytotoxic Profiling in HEK 293 Cell Line of Diverse Libraries Using Quantitative High-Throughput Screening | 94,000 tested, 6.6% active | Potency, µM (highest dose often 115 µM), for inactives: at the top dose activity change, negative = cytotoxicity, most hits filed as inhibitors | AID 1345083, 2018 | HEK 293 viability, ATP luminescence (CellTiter-Glo), 48-72 h; further: nearly all actives have a fitted effect of over 60% in size
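Luminescence from cellular ATP, measured with CellTiter-Glo, indicates HEK 293 viability. Cells plated at 250 cells/well are treated with compound for 48 or 72 hr at 37 degree Celsius before reagent addition.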
NPR1 antag: Natriuretic polypeptide receptor (hNpr1) antagonism - Primary qHTS; Atrial natriuretic peptide receptor 1 (Homo sapiens), P16066; HEK293 hNpr1 GloSensor cGMP, ANP-stimulated luminescence; Potency, µM (highest dose often 46.3 µM), without a hit: at the top dose activity change, negative = inhibition, most hits filed as inhibitors; 76,000 tested, 1.6% active; AID 1347048, 2019; calls by dose curve; further: nearly all actives have a fitted effect of over 60% in size
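Compound pre-incubated 30 min at room temperature on GloSensor-loaded HEK293 cells stably carrying hNpr1 and the pGS-40F cGMP biosensor. Stimulation uses hNppA at 0.1 nM final; luminescence is taken at baseline and 20 min post-agonist.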
NIH3T3 tox: Cytotoxic Profiling in NIH 3T3 Cell Line of Diverse Libraries Using Quantitative High-Throughput Screening; NIH 3T3 viability, CellTiter-Glo ATP luminescence, 48-72 h; Potency, µM (highest dose often 96.7 µM), for the others: top-dose activity change, negative = cytotoxicity, usual class: inhibitors; 94,000 tested, 4.3% active; further: nearly all actives have a fitted effect of over 55% in size
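Mouse fibroblast NIH 3T3 cells, 400 per well, received compound via pintool and were incubated for 48 or 72 hr prior to CellTiter-Glo ATP luminescence measurement.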
GPT2 inhibitor: Primary qHTS assay for inhibitors of Glutamate pyruvate transaminase 2 (GPT2); Potency, µM (series often up to 57.7 µM), for the others: at the highest dose activity change, negative = inhibition, usual class: inhibitors; 100,000 tested, 0.25% active; Recombinant GPT2, coupled pyruvate oxidase/HRP Amplex Red fluorescence; Alanine aminotransferase 2 (Homo sapiens), Q8TD30; further: nearly all actives have a fitted effect of over 60% in size
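Fluorescence of coupled pyruvate oxidase/HRP/Amplex Red system (50uM Amplex, 30 min, dark) reports pyruvate formed by GPT2. Enzyme reaction: 10ng/uL GPT2, 2mM L-alanine, 250uM a-KG, 30 min room temperature, pH 7.5; 50uM AOA control.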
Starred values were filed as active, the others as inactive; i = inactive; ? = inconclusive; nt = no result shown; ! = not active in a repeat; [ ] = remark or other dose. A selection: hits, their analogues and other compounds. The true share with any hit is near 10%. Unless noted, the call rests on the fitted dose curve; in most records, active means well fitted curve in the direction sought with a large enough effect; inconclusive means small, poorly fitted or top-dose-only effect, or another doubt; inactive means no such curve, though single readings can be large; an effect the other way counts as inactive or inconclusive. On the % scale 0 is the no-effect control and ±100 the full control effect; potency means the concentration at half of the fitted maximal effect.

SMILES	Luciferase inh	HEK cytotox	NPR1 antag	NIH3T3 tox	GPT2 inhibitor
CN1CCC(Cn2ccc3c(N4CCOCC4)nc(-c4cccc5[nH]ncc45)cc32)CC1	i	?	1.5%[70.6 µM]	44.7µM*	4.2%[88.5 µM]
c1ccc(CN2CCC(Oc3cnc4c(ccn4-c4cncnc4)c3)CC2)cc1	i	100µM*	-3.5%[70.6 µM]	?	-10.3%[88.5 µM]
Cc1ccsc1CN1CCCCC12Cc1ccccc1CNC2=O (stereo not given)	nt	31.6µM*	nt	?	i
O=C(Nc1ccccc1)N1CCC(N2CC(OCC3CC3)C23CCOCC3)CC1 (stereo not given)	i	-6.3%	8.7%	-6.0%	i
O=c1[nH]c(C2CCCN(Cc3ccc(-c4cc(F)cc(F)c4)cc3)C2)nc2ccc(F)cc12 (stereo not given)	i	44.7µM*!	-26.0%	?	-8.9%
COc1ccccc1CNC(=O)c1nnn2cc(C)[nH]c(=O)c12	i	0.9%	0.0%	-6.3%	?
CC1OC(OC2C(O)C(OC3CCC4(C)C(CCC5(C)C4CC=C4C6CC(C)(COC7OC(CO)C(O)C(O)C7O)CC(O)C6(C)CCC45C)C3(C)C)OC(C(=O)O)C2O)C(O)C(O)C1OC1OCC(O)C(O)C1O (stereo not given)	nt	nt	nt	nt	-1.5%[17.1 µM]
CCOC(=O)C1CCCN(C(=O)c2nc3sccn3c2-c2cccc(C(F)(F)F)c2)C1 (stereo not given)	nt	?	nt	-29.7%	i
CC(C)NC(=O)N1CCC(C(=O)N2CCCC(c3nc4ncccc4[nH]3)C2)CC1 (stereo not given)	nt	0.7%	nt	-6.5%	-5.2%
O=C(c1cccnc1)N1CCC(n2cc(-c3nc(-c4ccccc4)no3)nn2)CC1	?	?	-4.6%	?	-5.7%
Cc1cc2c(-c3cccc(S(C)(=O)=O)c3)nc(-c3c(C)noc3C)cc2[nH]1	i	?	?	8.91µM*	-10.3%[88.5 µM]
CNC(=O)c1cccc(-c2cnc(Nc3ccc4c(c3)OCCO4)c3c2CCO3)c1	5.62µM*	79.4µM*	?	?	i
COc1ccc(C(=O)N2C[C@@H](F)[C@@H](OCc3nc4ccc(F)cc4[nH]3)C2)cc1	39.8µM*	?	-27.1%[70.6 µM]	-21.4%[138 µM]	-0.1%[88.5 µM]
COc1ncccc1-c1cccc(COc2ccc3c(cnn3CC[S+](C)(=O)[O-])c2)c1	15.8µM*	28.2µM*	35.5µM*	?	0.8%[88.5 µM]
O=c1n(-c2ccc([N+](=O)[O-])cc2)nc2n1CCN(Cc1ccc(C(F)(F)F)cc1)C2	i	35.5µM*	14.1µM*	?	-1.8%
COC(=O)CNC(=O)C1CCCN1C(=O)c1cccc(-c2ccccn2)c1 (stereo not given)	nt	-12.2%	nt	-9.0%	i
O=C(c1ccc2c(c1)OCO2)N1CCC(n2cc(-c3nc(-c4ccccc4)no3)nn2)C1 (stereo not given)	?	?	12.6µM*	-42.9%	i
Cc1cccc(-c2ccccc2CN)c1	nt	-26.6%[172 µM]	nt	-12.9%[138 µM]	1.9%[88.5 µM]
COc1ccc(C(=O)N2CCC(Oc3ccc(-c4noc(C5CC5)n4)cc3)C2)cn1 (stereo not given)	nt	35.5µM*	nt	?	-15.6%
O=C(Nc1ccc(F)cc1)C1CCc2nnc(-c3cccc(C(F)(F)F)c3)n21 (stereo not given)	nt	?	nt	?	i
COCCn1c(=O)c(C(=O)NCC(F)F)nc2cccnc21	nt	1.4%[172 µM]	nt	2.2%[138 µM]	-4.6%[88.5 µM]
Cc1cn2nc(C(=O)NC3CCCCC3)cc2c(N2CCCC2)n1	i	-2.9%	9.7%	-7.4%	-15.3%
Nc1cccn2nc(-c3cccnc3)nc12	?	i	-6.4%	-14.4%	?
O=C(NCCN[S+](=O)([O-])c1cccc(C(F)(F)F)c1)c1ccc(-c2cncnc2)cc1	nt	89.1µM*	nt	-31.4%	nt
O=C(c1ccc2nnc(-c3ccc(Cl)cc3)n2c1)N1CCN(Cc2ccccc2)CC1	nt	25.1µM*	nt	28.2µM*	-35.5%
SMILES	Luciferase inh	HEK cytotox	NPR1 antag	NIH3T3 tox	GPT2 inhibitor
Cc1cnc(CC2CCN(C(=O)NCc3ccccc3)C2)n1CC1CC1 (stereo not given)	nt	-5.2%	nt	-5.5%	3.5%
O=C(Cc1cccc(F)c1)N1CC(Oc2cccc(-c3nc(-c4ccccc4)no3)c2)C1	nt	?	nt	35.5µM*	-6.0%
Cc1cc(=O)n(CC(=O)Nc2ccc(C(C)C)cc2)c(N2CCc3ccccc3C2)n1	i	?	-13.3%	25.1µM*	4.3%
O=C(NCCc1ccccc1F)c1ccc2nnc(-c3cc[nH]c3)n2c1	nt	?	nt	?	i
Cc1cccc(-c2cccc(CN3CCC(NC(=O)c4ccc(Cl)nc4)CC3)c2)c1	nt	14.1µM*	nt	17.8µM*	1.4%
CCc1nc2c(c(-c3ccc(Cl)cc3)n1)CN(Cc1ccc(F)cc1)CC2	i	44.7µM*	1.2%	22.4µM*	i
CCOC(=O)[C@@H]1CN(C(=O)c2ncoc2-c2ccccc2)[C@H]2c3ccc(OC)cc3O[C@@H]12	nt	?	nt	-29.3%	nt
CC(C)CNC(=O)C1c2ccccc2C(=O)N(Cc2ccccc2)C12CCCC2 (stereo not given)	i	?	-13.0%	?	?
O=C(NC1CCN(Cc2ccc(-c3ccsc3)cc2)C1)c1ccccc1Cl (stereo not given)	nt	44.7µM*	nt	?	4.6%
O=C(Nc1ccccc1)c1nc2c(o1)CCN(Cc1cccs1)CC2	?	?	7.94µM*	?	4.7%[88.5 µM]
COc1ccc(CNC(=O)C[C@@H]2CCNC[C@@H]2Cc2cc(-c3ccc(F)cc3)on2)cc1	i	79.4µM*	-6.3%	?	i
CC1(C)[C@H](Cc2cc(COc3ccccc3)on2)C[C@@H]1NC1CCC1	i	35.5µM*	2.8%[70.6 µM]	31.6µM*	1.5%[88.5 µM]
COc1ccc(-c2cc(N3CCN(C(=O)c4cc5ccccc5[nH]4)CC3)n[nH]2)cc1	?	28.2µM*	-27.6%	20µM*	i
COc1ccc(C(=O)Nc2cc(-c3ccncc3)nn2-c2ccccc2)cc1	nt	?	nt	?	4.7%
Cc1ccc(-c2ccccc2CN2CCN(C(=O)c3cccc(Cl)c3)CC2)cc1Cl	nt	?	nt	?	i
Cc1ccc(CNC(=O)c2c(C)noc2-c2ccc3c(c2)OCO3)o1	i	-29.0%	-11.1%	-27.3%	-1.5%
